# PubChem BioAssay AID1159580 (chemical genetic matrix, 2015)
# Among all 5,500 compounds or so, about 2,000 (36%) were called active. Roughly 18% stayed inconclusive and do not appear here. This is one part of the list. A number with no mark means an inactive call. Cut-off read from the data, not from the text of the source: active = normalized growth mostly below about 0.91 (no sharp cut-off); inconclusive = no clear call, values can overlap the other calls; inactive = mostly above about 0.92.
# Test: chemical genetic growth profiling, strain panel (AID 1159580);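 note: tested at 20 µM; growth read once vehicle control cultures reached saturation at 30 °C; 1 = growth at the plate median or of vehicle wells; lower values mean less growth of the strain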
# Settings: S. cerevisiae deletion strains, growth OD
# [1] = locus YCL061C, strain MRC1, active compounds read low
# [2] = locus YJL187C, strain SWE1, active compounds read low
smiles,measurement,setting,value
CCCCCCc1cc2c(C)cc(=O)oc2cc1O,normalized growth,"locus YAL013W, strain DEP1, active compounds read low",0.979
same,normalized growth,"locus YBR229C, strain ROT2, active compounds read low",0.895 (active)
same,normalized growth,[1],0.968
same,normalized growth,"locus YDL101C, strain DUN1, active compounds read low",1.02
same,normalized growth,"locus YDL134C, strain PPH21, active compounds read low",0.976
same,normalized growth,"locus YDR150W, strain NUM1, active compounds read low",0.996
same,normalized growth,"locus YEL061C, strain CIN8, active compounds read low",0.966
same,normalized growth,"locus YGR078C, strain PAC10, active compounds read low",0.996
same,normalized growth,"locus YGR229C, strain SMI1, active compounds read low",0.976
same,normalized growth,"locus YHR030C, strain SLT2, active compounds read low",0.922
same,normalized growth,"locus YHR087W, strain rtc3, active compounds read low",0.725 (active)
same,normalized growth,[2],0.938
same,normalized growth,"locus YJR043C, strain POL32, active compounds read low",1.03
same,normalized growth,"locus YJR075W, strain HOC1, active compounds read low",0.888 (active)
same,normalized growth,"locus YKL190W, strain CNB1, active compounds read low",0.959
same,normalized growth,"locus YLR039C, strain RIC1, active compounds read low",0.721 (active)
same,normalized growth,"locus YLR058C, strain SHM2 (second series), active compounds read low",0.981
same,normalized growth,"locus YLR085C, strain ARP6, active compounds read low",0.864
same,normalized growth,"locus YLR262C, strain YPT6, active compounds read low",0.782 (active)
same,normalized growth,"locus YML094W, strain GIM5, active compounds read low",0.918
same,normalized growth,"locus YMR219W, strain ESC1, active compounds read low",0.973
same,normalized growth,"locus YMR263W, strain SAP30, active compounds read low",0.976
same,normalized growth,"locus YMR307W, strain GAS1, active compounds read low",0.803
same,normalized growth,"locus YNL153C, strain GIM3, active compounds read low",0.965
same,normalized growth,"locus YNL298W, strain CLA4 (second series), active compounds read low",0.942
same,normalized growth,"locus YNL322C, strain KRE1, active compounds read low",0.989
same,normalized growth,"locus YNR030W, strain Alg12, active compounds read low",0.927
same,normalized growth,"locus YOL006C, strain TOP1, active compounds read low",0.863
same,normalized growth,"locus YPL055C, strain LGE1, active compounds read low",0.896
same,normalized growth,"locus YPL241C, strain CIN2, active compounds read low",0.932
same,normalized growth,"locus YPR135W, strain CTF4, active compounds read low",0.792
Cc1cc(=O)oc2cc(O)cc(O)c12,normalized growth,"locus YAL021C, strain ccr4, active compounds read low",0.968
same,normalized growth,"locus YAL026C, strain drs2, active compounds read low",0.96
same,normalized growth,"locus YAL030W, strain snc1, active compounds read low",0.952
same,normalized growth,"locus YBL061C, strain skt5, active compounds read low",0.958
same,normalized growth,"locus YBR009C, strain hhf1, active compounds read low",0.949
same,normalized growth,"locus YBR023C, strain chs3, active compounds read low",0.949
same,normalized growth,"locus YBR171W, strain sec66, active compounds read low",0.965
same,normalized growth,"locus YBR231C, strain swc5, active compounds read low",0.975
same,normalized growth,"locus YBR279W, strain paf1, active compounds read low",0.969
same,normalized growth,"locus YCL011C, strain gbp2, active compounds read low",0.95
same,normalized growth,"locus YCL016C, strain dcc1, active compounds read low",0.966
same,normalized growth,[1],0.983
same,normalized growth,"locus YCL069W, strain vba3, active compounds read low",0.965
same,normalized growth,"locus YCR088W, strain abp1, active compounds read low",0.958
same,normalized growth,"locus YDL005C, strain med2, active compounds read low",0.961
same,normalized growth,"locus YDL040C, strain nat1, active compounds read low",0.958
same,normalized growth,"locus YDR001C, strain nth1, active compounds read low",0.957
same,normalized growth,"locus YDR069C, strain doa4, active compounds read low",0.941
same,normalized growth,"locus YDR137W, strain rgp1, active compounds read low",0.962
same,normalized growth,"locus YDR159W, strain sac3, active compounds read low",0.932
same,normalized growth,"locus YDR195W, strain ref2",0.925
same,normalized growth,"locus YDR297W, strain sur2, active compounds read low",0.96
same,normalized growth,"locus YDR334W, strain swr1, active compounds read low",0.948
same,normalized growth,"locus YDR335W, strain msn5, active compounds read low",0.978
same,normalized growth,"locus YDR392W, strain spt3, active compounds read low",0.938
same,normalized growth,"locus YEL003W, strain gim4, active compounds read low",0.978
same,normalized growth,"locus YEL037C, strain rad23, active compounds read low",0.929
same,normalized growth,"locus YEL061C, strain CIN8 (second series), active compounds read low",0.951
same,normalized growth,"locus YER015W, strain faa2, active compounds read low",0.998
same,normalized growth,"locus YER016W, strain bim1, active compounds read low",0.965
same,normalized growth,"locus YER111C, strain swi4, active compounds read low",0.949
same,normalized growth,"locus YER155C, strain BEM2 (second series), active compounds read low",0.932
same,normalized growth,"locus YFR010W, strain ubp6, active compounds read low",0.943
same,normalized growth,"locus YGL167C, strain pmr1, active compounds read low",0.943
same,normalized growth,"locus YGL173C, strain kem1, active compounds read low",0.97
same,normalized growth,"locus YGL227W, strain vid30, active compounds read low",0.95
same,normalized growth,"locus YGL240W, strain doc1, active compounds read low",0.971
same,normalized growth,"locus YGL253W, strain hxk2, active compounds read low",0.995
same,normalized growth,"locus YHR013C, strain ard1, active compounds read low",0.948
same,normalized growth,"locus YHR027C, strain rpn1, active compounds read low",0.964
same,normalized growth,"locus YHR142W, strain chs7, active compounds read low",0.94
same,normalized growth,"locus YJL092W, strain hpr5, active compounds read low",0.969
same,normalized growth,"locus YJL095W, strain BCK1 (second series), active compounds read low",0.974
same,normalized growth,"locus YJL115W, strain asf1, active compounds read low",0.958
same,normalized growth,"locus YJL129C, strain trk1, active compounds read low",0.946
same,normalized growth,"locus YJL154C, strain vps35, active compounds read low",0.971
same,normalized growth,"locus YJL164C, strain tpk1, active compounds read low",0.978
same,normalized growth,"locus YJL166W, strain qcr8, active compounds read low",0.983
same,normalized growth,[2],0.968
same,normalized growth,"locus YKL160W, strain elf1, active compounds read low",0.981
same,normalized growth,"locus YKR026C, strain gcn3, active compounds read low",0.944
same,normalized growth,"locus YKR091W, strain srl3, active compounds read low",0.962
same,normalized growth,"locus YLL001W, strain dnm1, active compounds read low",0.948
same,normalized growth,"locus YLL026W, active compounds read low",0.97
same,normalized growth,"locus YLL041C, strain sdh2, active compounds read low",0.977
same,normalized growth,"locus YLR027C, strain aat2, active compounds read low",0.945
same,normalized growth,"locus YLR221C, strain rsa3, active compounds read low",0.977
same,normalized growth,"locus YLR258W, strain gsy2, active compounds read low",0.966
same,normalized growth,"locus YLR262C, strain YPT6 (second series), active compounds read low",0.977
same,normalized growth,"locus YLR320W, strain mms22, active compounds read low",0.962
same,normalized growth,"locus YLR342W, strain FKS1, active compounds read low",0.958
same,normalized growth,"locus YLR357W, strain rsc2, active compounds read low",0.939
same,normalized growth,"locus YLR370C, strain arc18, active compounds read low",0.932
same,normalized growth,"locus YLR384C, strain iki3, active compounds read low",0.957
same,normalized growth,"locus YML120C, strain ndi1, active compounds read low",0.954
same,normalized growth,"locus YMR058W, strain fet3, active compounds read low",0.967
same,normalized growth,"locus YMR125W, strain sto1, active compounds read low",0.935
same,normalized growth,"locus YMR129W, active compounds read low",0.969
same,normalized growth,"locus YMR205C, strain PFK2, active compounds read low",0.932
same,normalized growth,"locus YMR231W, strain pep5, active compounds read low",1
same,normalized growth,"locus YNL071W, strain lat1, active compounds read low",0.972
same,normalized growth,"locus YNL209W, strain ssb2, active compounds read low",0.965
same,normalized growth,"locus YNL248C, strain rpa49, active compounds read low",0.996
same,normalized growth,"locus YNL322C, strain KRE1 (second series), active compounds read low",0.95
same,normalized growth,"locus YNR049C, strain mso1, active compounds read low",0.954
same,normalized growth,"locus YOR001W, strain rrp6, active compounds read low",0.979
same,normalized growth,"locus YOR070C, strain gyp1, active compounds read low",0.973
same,normalized growth,"locus YOR080W, strain dia2, active compounds read low",0.965
same,normalized growth,"locus YOR083W, strain WHI5, active compounds read low",0.988
same,normalized growth,"locus YOR106W, strain vam3, active compounds read low",0.964
same,normalized growth,"locus YOR265W, strain rbl2, active compounds read low",0.976
same,normalized growth,"locus YOR270C, strain vph1, active compounds read low",0.894
same,normalized growth,"locus YOR290C, strain snf2, active compounds read low",0.939
same,normalized growth,"locus YPL051W, strain arl3, active compounds read low",0.982
same,normalized growth,"locus YPL078C, strain atp4, active compounds read low",0.969
same,normalized growth,"locus YPL106C, strain sse1, active compounds read low",0.927
same,normalized growth,"locus YPL240C, strain hsp82, active compounds read low",0.985
